# Test results: PubChem BioAssay (NCATS)
# Results filed as inconclusive are left out. Activity calls are given as the source filed them. The call rests on the fitted dose curve; in most records, active means well fitted curve in the direction sought with a large enough effect; inconclusive means small, poorly fitted or top-dose-only effect, or another doubt; inactive means no such curve, though single readings can be large; an effect the other way counts as inactive or inconclusive.
# Target: Tyrosine-protein kinase Yes (Homo sapiens) (UniProt P07947)
# Sequence (P07947 whole entry, looked up): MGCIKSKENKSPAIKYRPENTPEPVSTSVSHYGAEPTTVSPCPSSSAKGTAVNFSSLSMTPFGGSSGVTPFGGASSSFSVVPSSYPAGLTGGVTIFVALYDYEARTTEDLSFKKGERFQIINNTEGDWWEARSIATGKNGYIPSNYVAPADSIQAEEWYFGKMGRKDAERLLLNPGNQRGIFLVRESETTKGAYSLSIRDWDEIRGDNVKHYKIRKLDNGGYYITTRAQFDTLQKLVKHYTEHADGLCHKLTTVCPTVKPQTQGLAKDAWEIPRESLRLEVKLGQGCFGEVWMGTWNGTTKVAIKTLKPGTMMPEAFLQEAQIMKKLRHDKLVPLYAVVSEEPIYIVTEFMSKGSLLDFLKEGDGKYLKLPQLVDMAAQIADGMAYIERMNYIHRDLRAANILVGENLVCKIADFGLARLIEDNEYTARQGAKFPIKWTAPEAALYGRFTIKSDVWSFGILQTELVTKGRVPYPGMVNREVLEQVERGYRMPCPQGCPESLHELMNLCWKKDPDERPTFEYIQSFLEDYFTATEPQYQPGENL
# Assay: qHTS for small molecule inhibitors of Yes1 kinase: Primary Screen (AID 686947); further: nearly all actives have a fitted effect of over 60% in size; further: potency means the concentration at half of the fitted maximal effect;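 on activity change, negative = inhibition: plate controls were DMSO with enzyme for no effect and no-enzyme DMSO wells for full effect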
# Details: Yes1 kinase biochemical qHTS inhibition; series mostly up to 76.9 µM; activity change, negative = inhibition: at the top concentration
# Outline: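 In this qHTS format, inhibition is expressed relative to DMSO controls with enzyme (maximum) and without enzyme (minimum). The 60 min room-temperature reaction uses 0.1 mM ATP, with ADP detected by luminescence.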
SMILES,Potency,"activity change, negative = inhibition"
CS(=O)(=O)Nc1cccc(-c2ccc3c(NC(=O)C4CC4)n[nH]c3c2)c1,11600 nM (active),–
Nc1nc(-c2cccc(Cl)c2)c(-c2ccc3ncccc3n2)s1,1160 nM (active),–
Nc1ncc(-c2cccc(S(N)(=O)=O)c2)c2scc(-c3ccc(F)c(Cl)c3)c12,368 nM (active),–
CCn1c(-c2nonc2N)nc2c(N3CCCC3)nccc21,–,-2.26% (inactive)
NS(=O)(=O)c1ccc(Nc2cc(-c3ccc(O)c(F)c3)[nH]n2)cc1,5820 nM (active),–
COc1cccc(-n2ncc3c(NN=Cc4ccc(F)cc4)ncnc32)c1,582 nM (active),–
O=C1NC(=O)C(N2CCc3ccccc32)=C1c1ccc(Cl)cc1,–,-3.14% (inactive)
N#Cc1cccc(Nc2ncc(-c3ccccc3)o2)c1,26000 nM (active),–
O=S1CCN(Cc2ccc(-c3ccc4ncnc(Nc5ccc(OCc6ccccc6)c(F)c5)c4c3)o2)CC1,463 nM (active),–
FC(F)(F)c1cccc(-c2nn3ncccc3c2-c2ccnc(Nc3ccc4c(c3)OCCO4)n2)c1,412 nM (active),–
O=C(OC1CNC(C#Cc2cc3ncnc(Nc4ccc5c(cnn5Cc5ccccc5)c4)c3s2)C1)N1CCOCC1 (stereo unspecified),1040 nM (active),–
Cc1ccc(O)cc1Nc1ccnc2ccc(S(C)(=O)=O)cc12,2.1 nM (active),–
Nc1nc(-c2ccc3c(c2)C(=Cc2cc(Br)c(O)c(Br)c2)C(=O)N3)cs1,1460 nM (active),–
CCn1c(-c2nonc2N)nc2ccc(F)cc21,–,-1.05% (inactive)
NS(=O)(=O)c1cccc(-c2ccc3c(NC(=O)C4CC4)n[nH]c3c2)c1,4120 nM (active),–
CN(C)CCCn1c(-c2nonc2N)nc2cnccc21,–,0.74% (inactive)
CCn1c(-c2nonc2N)nc2ccncc21,–,-2.75% (inactive)
O=C(OC1CNC(C#Cc2cc3ncnc(Nc4ccc(Cc5ccccc5)cc4)c3s2)C1)N1CCOCC1 (stereo unspecified),2070 nM (active),–
COc1cc(C=NNc2ncnc3c2cnn3-c2ccccc2)ccc1O,292 nM (active),–
CS(=O)(=O)CCN(CC#N)Cc1ccc(-c2ccc3ncnc(Nc4ccc(OCc5cccc(F)c5)c(Cl)c4)c3c2)o1,–,-18% (inactive)
NC(=O)c1sc(-n2cnc3cc(C(F)(F)F)ccc32)cc1OCc1ccccc1Br,–,6.05% (inactive)
COC(=O)Nc1nc2ccc(Oc3ccc(NC(=O)Nc4cccc(Cl)c4)cc3)cc2[nH]1,–,1.48% (inactive)
CCn1c(-c2nonc2N)nc2cnc(Oc3cccc(NC(=O)c4ccc(N(C)C)cc4)c3)cc21,–,1.59% (inactive)
NS(=O)(=O)c1ccc(N=Nc2c(O)[nH]c3ccc(C(=O)NCCc4cnc[nH]4)cc23)cc1,2600 nM (active),–
CN(c1ccc(NC(=O)NCCN2CCOCC2)cc1)c1ccnc(Nc2ccc(CS(C)(=O)=O)cc2)n1,11600 nM (active),–
COc1ccc(-c2cc3c(N)ncnc3o2)cc1,6540 nM (active),–

# System: not listed separately
# Assay: qHTS for small molecule inhibitors of Yes1 kinase: Counter Assay (AID 686950);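 further: no kinase present so only ADP-Glo detection of a fixed ADP amount is tested; luminescence from ADP-Glo reporting ADP in a fixed ATP and ADP mixture; 0% = DMSO wells with ATP plus ADP and -100% = ATP-only wells without ADP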
# Details: series mostly up to 76.9 µM; activity change, negative = inhibition: at the top concentration
# Outline: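 ADP-Glo luminescence read after a 60 min room-temperature incubation of compound with an ATP/ADP mix (0.08 mM/0.02 mM) and no kinase, following a 20 min compound preincubation. Signal scaled between ATP+ADP (max) and 0.1 mM ATP-only (min) wells; Tris pH 7.5, Mg2+, DTT.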
row,SMILES,"activity change, negative = inhibition"
1,CC1=C(C(=O)Nc2ccc3[nH]ncc3c2)C(c2ccc3ccccc3c2)CC(=O)N1 (stereo unspecified),-3.69% (inactive)
2,CCOc1nccc2c1nc(-c1nonc1N)n2CC,6.17% (inactive)
3,Fc1ccc(-c2ncn(C3CCNCC3)c2-c2ccnc(Oc3ccc(F)c(F)c3)n2)cc1,3.41% (inactive)
4,c1ccc(COc2ccc(Nc3ncnc4ccc(-c5ccco5)cc34)cc2)cc1,2.46% (inactive)
5,CC1=C(C(=O)Nc2ccc3[nH]ncc3c2)C(c2ccc(Cl)c(Cl)c2)CC(=O)N1 (stereo unspecified),1.49% (inactive)
6,Fc1cccc(COc2ccc(Nc3ncncc3C#Cc3ccccc3)cc2Cl)c1,3% (inactive)
7,CC(C)(CO)CNC(=O)c1ccc2[nH]c(O)c(N=Nc3ccc(S(N)(=O)=O)cc3)c2c1,0.7% (inactive)
8,COc1cc2c(cc1Nc1nc(Nc3ccsc3C(N)=O)c3cc[nH]c3n1)N(C(=O)CN(C)C)CCC2,-1.27% (inactive)
9,COc1cccc(-n2ncc3c(NN=Cc4cccc(F)c4)ncnc32)c1,-1.92% (inactive)
10,CCS(=O)(=O)c1ccc(OC)c(Nc2ncc(-c3cccc(F)c3)o2)c1,4.68% (inactive)
11,COc1ccc(-c2nn3ncccc3c2-c2ccnc(Nc3cccc(C(F)(F)F)c3)n2)cc1,4.08% (inactive)
12,COc1c(C(N)=O)cc(-c2ccc(Cl)cc2)cc1-c1ccc(S(N)(=O)=O)cc1,-3.56% (inactive)
13,CS(=O)(=O)CCNCc1ccc(-c2ccc3ncnc(Nc4ccc(OCc5ccccc5)cc4)c3c2)o1,0.334% (inactive)
14,Fc1ccc(Nc2nccc(-c3c(-c4ccc(C(F)(F)F)cc4)nn4ncccc34)n2)cc1F,4.62% (inactive)
15,CS(=O)(=O)Nc1cccc(-c2ccc3c(NC(=O)C4CC4)n[nH]c3c2)c1,4.81% (inactive)
16,Nc1nc(-c2cccc(Cl)c2)c(-c2ccc3ncccc3n2)s1,0.155% (inactive)
17,Nc1ncc(-c2cccc(S(N)(=O)=O)c2)c2scc(-c3ccc(F)c(Cl)c3)c12,4.98% (inactive)
18,CCn1c(-c2nonc2N)nc2c(N3CCCC3)nccc21,6.64% (inactive)
19,NS(=O)(=O)c1ccc(Nc2cc(-c3ccc(O)c(F)c3)[nH]n2)cc1,-2.43% (inactive)
20,COc1cccc(-n2ncc3c(NN=Cc4ccc(F)cc4)ncnc32)c1,-1.32% (inactive)

row,SMILES,"activity change, negative = inhibition"
1,O=C1NC(=O)C(N2CCc3ccccc32)=C1c1ccc(Cl)cc1,-2.91% (inactive)
2,N#Cc1cccc(Nc2ncc(-c3ccccc3)o2)c1,-0.821% (inactive)
3,O=S1CCN(Cc2ccc(-c3ccc4ncnc(Nc5ccc(OCc6ccccc6)c(F)c5)c4c3)o2)CC1,5.75% (inactive)
4,FC(F)(F)c1cccc(-c2nn3ncccc3c2-c2ccnc(Nc3ccc4c(c3)OCCO4)n2)c1,-2.39% (inactive)
5,O=C(OC1CNC(C#Cc2cc3ncnc(Nc4ccc5c(cnn5Cc5ccccc5)c4)c3s2)C1)N1CCOCC1 (stereo unspecified),8.31% (inactive)
6,Cc1ccc(O)cc1Nc1ccnc2ccc(S(C)(=O)=O)cc12,-1.73% (inactive)
7,Nc1nc(-c2ccc3c(c2)C(=Cc2cc(Br)c(O)c(Br)c2)C(=O)N3)cs1,56.6% (inactive)
8,CCn1c(-c2nonc2N)nc2ccc(F)cc21,5.02% (inactive)
9,NS(=O)(=O)c1cccc(-c2ccc3c(NC(=O)C4CC4)n[nH]c3c2)c1,-4.28% (inactive)
10,CN(C)CCCn1c(-c2nonc2N)nc2cnccc21,-0.0764% (inactive)
11,CCn1c(-c2nonc2N)nc2ccncc21,2.56% (inactive)
12,O=C(OC1CNC(C#Cc2cc3ncnc(Nc4ccc(Cc5ccccc5)cc4)c3s2)C1)N1CCOCC1 (stereo unspecified),-0.752% (inactive)
13,COc1cc(C=NNc2ncnc3c2cnn3-c2ccccc2)ccc1O,3.33% (inactive)
14,CS(=O)(=O)CCN(CC#N)Cc1ccc(-c2ccc3ncnc(Nc4ccc(OCc5cccc(F)c5)c(Cl)c4)c3c2)o1,1.43% (inactive)
15,NC(=O)c1sc(-n2cnc3cc(C(F)(F)F)ccc32)cc1OCc1ccccc1Br,2.62% (inactive)
16,COC(=O)Nc1nc2ccc(Oc3ccc(NC(=O)Nc4cccc(Cl)c4)cc3)cc2[nH]1,5.45% (inactive)
17,CCn1c(-c2nonc2N)nc2cnc(Oc3cccc(NC(=O)c4ccc(N(C)C)cc4)c3)cc21,2.5% (inactive)
18,NS(=O)(=O)c1ccc(N=Nc2c(O)[nH]c3ccc(C(=O)NCCc4cnc[nH]4)cc23)cc1,7.42% (inactive)
19,CN(c1ccc(NC(=O)NCCN2CCOCC2)cc1)c1ccnc(Nc2ccc(CS(C)(=O)=O)cc2)n1,-1.16% (inactive)
20,COc1ccc(-c2cc3c(N)ncnc3o2)cc1,-0.139% (inactive)
